Records with an inconclusive call do not appear. Activity calls are given as the source filed them. Calls come from the whole dose curve; as a rule, active = well fitted curve in the direction sought with a large enough effect; inconclusive = small, poorly fitted or top-dose-only effect, or another doubt; inactive = no such curve, though single readings can be large; an effect the other way counts as inactive or inconclusive.
Columns and labels:
[1] = target: Glutathione peroxidase 1 (Homo sapiens) (UniProt P07203); assay: Primary qHTS Assay for Inhibitors of Recombinant Selenoprotein Glutathione Peroxidase 1 (GPX1) (AID 1845191); note: nearly all actives have a fitted effect of over 65% in size; note: potency is the fitted concentration of half-maximal effect; for activity, negative = inhibition: % is set by controls: 0 for no effect and ±100 for the full control effect
Method in brief: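 10 nM GPX1 + cpd, 30 min RT; start w/ 1 mM GSH, 0.5 mM cumene hydroperoxide, 0.5 mM NADPH, 100 nM GR, 0.01% BSA; buffer 50 mM Tris-HCl pH 7.5, 2 mM EDTA, 150 mM NaCl; Fl 340/450, 0 & 15 min.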

[2] = target: Phospholipid hydroperoxide glutathione peroxidase GPX4 (Homo sapiens) (UniProt P36969); assay: Primary qHTS Assay for Inhibitors of Recombinant Selenoprotein Glutathione Peroxidase 4 (GPX4) (AID 1845192); note: nearly all actives have a fitted effect of over 65% in size; note: potency is the fitted concentration of half-maximal effect; for activity change, negative = inhibition: series mostly up to about 50 µM; % is set by controls: 0 for no effect and ±100 for the full control effect
Method in brief: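 NADPH consumption, followed by fluorescence at 340/450 nm between 0 and 15 min, reports GPX4 activity via coupled glutathione reductase (100 nM). Enzyme 200 nM was pre-exposed to compound 30 min; 0.5 mM cumene hydroperoxide and 1 mM GSH served as substrates.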

[3] = target: Luciferin 4-monooxygenase (Photinus pyralis) (UniProt P08659); assay: Primary firefly luciferase (FLuc) qHTS assay for identification of artifact compounds. (AID 1845220); note: nearly all actives have a fitted effect of over 60% in size;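 for activity change, negative = inhibition: series mostly up to about 54 µM; plate controls were DMSO vehicle for no effect and no enzyme for full effect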
Method in brief: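 FLuc 10 nM; luciferin 10 uM; ATP 10 uM; Tris-acetate pH 7.6, Mg-acetate 10 mM; 15 min RT preincubation; 5 min reaction; luminescence.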

[4] = Primary fluorescence-based thiol-reactive (MSTI) qHTS assay for identification of artifact compounds. (AID 1845221); note: nearly all actives have a fitted effect of over 65% in size; note: potency is the fitted concentration of half-maximal effect;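 for activity change, negative = thiol reactive: series mostly up to about 54 µM; thiol-reactive compounds lower the probe fluorescence signal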
Method in brief: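 Compounds were incubated 1 h at room temperature in the dark with the MSTI probe (4 uM) in PBS pH 7.4, 2% DMSO. Signals were normalized between Acetyl-MSTI and MSTI.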

[5] = tested on: Nanoluciferase (engineered Oplophorus gracilirostris luciferase); assay: Primary Nanoluciferase (NLuc) qHTS assay for identification of artifact compounds. (AID 1845222);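 note: NLuc secreted into diluted conditioned medium of S16 cells; series mostly up to about 54 µM; 0% = DMSO and -100% = no enzyme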
Method in brief: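 NLuc from S16 cell medium (1:55) plus test compounds, 15 min, room temperature. Luminescence after Nano-Glo (1:100) addition, 5 min.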

Chain of Glutathione peroxidase 1 (Homo sapiens) (P07203 whole entry, looked up): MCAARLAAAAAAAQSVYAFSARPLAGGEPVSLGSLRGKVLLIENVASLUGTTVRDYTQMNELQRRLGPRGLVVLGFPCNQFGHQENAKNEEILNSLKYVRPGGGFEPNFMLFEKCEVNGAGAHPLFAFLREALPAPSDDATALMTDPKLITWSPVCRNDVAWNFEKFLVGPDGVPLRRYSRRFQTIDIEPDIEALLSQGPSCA
Chain of Phospholipid hydroperoxide glutathione peroxidase GPX4 (Homo sapiens) (P36969 whole entry, looked up): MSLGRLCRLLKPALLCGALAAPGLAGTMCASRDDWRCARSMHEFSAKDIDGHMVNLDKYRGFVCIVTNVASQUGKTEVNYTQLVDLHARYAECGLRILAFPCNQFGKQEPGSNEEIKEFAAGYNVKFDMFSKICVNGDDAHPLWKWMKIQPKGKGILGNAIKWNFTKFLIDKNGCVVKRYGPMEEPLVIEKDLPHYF

C/C=C(\C)C(=O)OC1C[C@@]2(COC(C)=O)O[C@H]2/C=C\[C@@]2(C)O[C@@H]2[C@H]2OC(=O)C(COC(C)=O)=C12 (stereo partly specified)
inactive: Potency [1] | Potency [2] | Potency [3] | Potency [5]
active: Potency [4] 13 µM

CCOc1ccc(N=C(C)Nc2ccc(OCC)cc2)cc1
inactive: Potency [1] | Potency [2]

C[N+](C)(CCCCCC[N+](C)(C)C1c2ccccc2-c2ccccc21)C1c2ccccc2-c2ccccc21
inactive: Potency [1] | Potency [2]

CC(=O)O[C@H]1[C@H](O)C[C@@]2(C)C(CC[C@]3(C)C2CC=C2C4CC(C)(C)CC[C@]4(C(=O)O)CC[C@]23C)C1(C)C (stereo partly specified)
inactive: Potency [1] | Potency [2] | Potency [3] | Potency [4] | Potency [5]

C=Cc1ccccc1
inactive: Potency [1] | Potency [2]

O=C(NCC1CCN(Cc2cccc(Cl)c2)CC1)[C@@H]1CCCN(c2ncnc3c2nc2n3CCCC2)C1
inactive: Potency [1] | Potency [2] | Potency [3] | Potency [4] | Potency [5]

O=C(O)c1cc2ccccc2c(Cc2c(O)c(C(=O)O)cc3ccccc23)c1O
inactive: Potency [1] | Potency [2]

Cc1cccc(C)c1N(CCCc1cccnc1)C(=O)C(C)N (stereo unspecified)
inactive: Potency [1] | Potency [2]

COc1cc(O)c2c(c1)/C=C/C[C@H](O)[C@H](O)C(=O)/C=C\C[C@H](C)OC2=O
inactive: Potency [1] | Potency [2] | Potency [3] | Potency [4] | Potency [5]

C[C@H]1C[C@@H]2[C@H]([C@@H](O)C[C@@]3(C)[C@H]2CC[C@]3(O)C(=O)COC(=O)CCC(=O)O)[C@@]2(C)C=CC(=O)C=C12
inactive: Potency [1] | Potency [2]

CO/N=C(\C(=O)N[C@@H]1C(=O)N2C(C(=O)OCOC(=O)C(C)(C)C)=C(/C=C\c3scnc3C)CS[C@H]12)c1csc(N)n1
active: Potency [1] 4.53 µM | Potency [2] 14.1 µM

CCOC(=O)[C@@]1(CCCCCCOc2ccc(Cl)cc2)CO1
inactive: Potency [1] | Potency [2]

C=C(C)C1CC(O)C(C)C12CC(O)C1(C)OC1C2O (stereo unspecified)
inactive: Potency [1] | Potency [2] | Potency [3] | Potency [4]

CC(=O)O[C@H]1CC[C@@]2(C)C(=CC[C@H]3[C@@H]4CC[C@H](C(C)=O)[C@@]4(C)CC[C@@H]32)C1
inactive: Potency [1] | Potency [2]

CO[C@@H]1CC(OC2CCC3(C)C(CCC45CCC(C6=CC(=O)OC6)C(C)(CCC43)C5=O)C2)O[C@H](C)[C@@H]1O[C@@H]1O[C@H](CO[C@@H]2O[C@H](CO)[C@@H](O)[C@H](O)[C@H]2O)[C@@H](O)[C@H](O)[C@H]1O (stereo partly specified)
inactive: Potency [1] | Potency [2] | activity change, negative = inhibition [3] -4.2% [at 11.6 µM] | activity change, negative = thiol reactive [4] -1.23% [at 11.5 µM] | activity, negative = inhibition [5] -1.95% [at 11.6 µM]

COc1ccc(CCc2nc3cc(-c4c(C)noc4C)ccc3n2CC(C)N2CCOCC2)cc1Cl (stereo unspecified)
inactive: Potency [1] | Potency [2] | Potency [3] | Potency [4]

C=C[C@@]1(C)C=C2C(=O)C(O)=C3[C@](C)(C(=O)O)CC[C@@H]4C[C@]34[C@]2(O)C(=O)C1
inactive: Potency [1] | Potency [2] | Potency [3]
active: Potency [4] 13.1 µM

CCNC1(C(N)=O)CN(c2nc(C)nc3c(-c4ccc(Cl)cc4)c(-c4ccccc4Cl)nn23)C1
inactive: Potency [1] | Potency [2] | Potency [3] | Potency [4] | Potency [5]

COc1cc2c(cc1NS(=O)(=O)c1ccc(Br)cc1C)n(C)c(=O)n2C
inactive: Potency [1] | Potency [2] | Potency [3] | Potency [4]

CS(=O)(=O)OCCCNCCCOS(C)(=O)=O
inactive: Potency [1] | Potency [2]

CCCCCCCCCCCCCCCC(=O)OCCC1CCN(CCCN2c3ccccc3Sc3ccc(S(=O)(=O)N(C)C)cc32)CC1
inactive: Potency [1] | Potency [2]

CCc1c[nH]c2ncnc(N3CC[C@](N)(CNC(=O)c4ccc(F)cc4F)C3)c12
inactive: Potency [1] | Potency [2] | Potency [3] | Potency [4] | Potency [5]

CO[C@H]1[C@@H](O)[C@H](N)[C@@H](O[C@H]2O[C@H]([C@H](C)N)CC[C@H]2N)[C@H](O)[C@@H]1N(C)C(=O)CN
inactive: Potency [1] | Potency [2]

CCN(Cc1ccccc1)C(=O)Cn1c(=O)n(C)c2cnc(-c3ccccc3)nc21
inactive: Potency [1] | Potency [2] | Potency [3] | Potency [4] | Potency [5]

CN(C)Cc1ccccc1
inactive: Potency [1] | Potency [2]

CCc1cc(C(N)=O)ccc1-n1nc(C(C)C)c2c(-n3cnc(-c4cnn(C)c4)c3)ccnc21
inactive: Potency [1] | Potency [2] | Potency [3] | Potency [4] | Potency [5]

O=C(Cn1cnnn1)N[C@@H]1C(=O)N2C(C(=O)O)=C(CSc3nncs3)CS[C@H]12
active: Potency [1] 18 µM
inactive: Potency [2]

CCC(C)C(C(=O)OCC[N+](C)(CC)CC)c1ccccc1 (stereo unspecified)
inactive: Potency [1] | Potency [2]

CC(=O)O[C@H]1C[C@H](OC(C)=O)[C@]2(C)[C@H](CC[C@@]34O[C@@H]3C3=C(C)C(=O)O[C@@H]3C[C@H]42)C1(C)C
inactive: Potency [1] | Potency [2] | Potency [3] | Potency [4] | Potency [5]

O=C1C(c2[nH]c3ccc(S(=O)(=O)O)cc3c2O)=Nc2ccc(S(=O)(=O)O)cc21
inactive: Potency [1] | Potency [2]

O=P(O)(O)C(O)(Cc1cnc2ccccn12)P(=O)(O)O
inactive: activity, negative = inhibition [1] -12.2% [at 0.4 µM] | activity change, negative = inhibition [2] 0.142% [at 0.409 µM]

C[C@@H]1COCCN1c1cc(=O)n2c(n1)N(Cc1cncc(Cl)c1)[C@H](C(F)(F)F)CC2
inactive: Potency [1] | Potency [2]

CCCCC(=O)O
inactive: Potency [1] | Potency [2]

CON=C1C[C@]2(C[C@@H]3C[C@@H](C/C=C(\C)C[C@@H](C)/C=C/C=C4\CO[C@@H]5[C@H](O)C(C)=C[C@@H](C(=O)O3)[C@]45O)O2)O[C@H](/C(C)=C/C(C)C)[C@H]1C
inactive: Potency [1] | Potency [2]

Fc1ccc(N2CCN(CCC3OCCc4ccccc43)CC2)cc1 (stereo unspecified)
inactive: Potency [1] | Potency [2] | Potency [3] | Potency [4] | Potency [5]

CC(=O)O[C@@H]1CC2C(C)(C)C(=O)C=C[C@]2(C)C2CC[C@@]3(C)[C@H](c4ccoc4)OC(=O)[C@H]4O[C@]43[C@@]21C (stereo partly specified)
inactive: Potency [1] | Potency [2] | Potency [3] | Potency [4] | Potency [5]

O=C(C1CCCCC1)N(CCN1CCN(c2ccccc2O)CC1)c1ccccn1
inactive: Potency [1] | Potency [2] | Potency [3] | Potency [4] | Potency [5]

CC1(C)CC[C@]2(C(=O)O)CC[C@]3(C)C(=CCC4[C@@]5(C)C[C@@H](O)[C@H](O)[C@@](C)(CO)C5CC[C@]43C)[C@@H]2[C@@H]1O (stereo partly specified)
inactive: Potency [1] | Potency [2] | Potency [3] | Potency [5]
active: Potency [4] 10.3 µM
